Source: PubChem BioAssay (several laboratories)
An excerpt weighted towards active compounds, which were near 1.7% of everything screened.
MOR-DOR inv ag = mu-delta opioid heterodimer inverse agonism; actives 0.21% (n = 340,000); cell-based MOR-DOR heterodimer luminescence; P35372+P41143; inhibition, % at 9.3 µM; in the data active means inhibition above about 22%, passing the limit was not always enough;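 further: 0% = cells with DMSO and 100% = wells without cells with DMSO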
V-ATPase pHluor = regulators of yeast V-ATPase proton transport. S. cerevisiae, pHLuorin cytosolic pH fluorescence. response, % at 10 µM. actives 0.37% (n = 350,000); in the data active means response mostly above about 7.3%, no sharp cut-off; inactive means mostly below about 5.4%; further: actives read high
HTR5A inv ag = HTR5A inverse agonism, opioid heterodimer counter-screen. HTR5A cell line, luminescence. inhibition, % at 9.3 µM. actives 0.083% (n = 340,000); in the data active means inhibition mostly above about 23%, no sharp cut-off; inactive means mostly below about 18%;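 further: 0% = cells with DMSO and 100% = no-cell wells with DMSO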
Target sequence (P47898 whole entry, looked up): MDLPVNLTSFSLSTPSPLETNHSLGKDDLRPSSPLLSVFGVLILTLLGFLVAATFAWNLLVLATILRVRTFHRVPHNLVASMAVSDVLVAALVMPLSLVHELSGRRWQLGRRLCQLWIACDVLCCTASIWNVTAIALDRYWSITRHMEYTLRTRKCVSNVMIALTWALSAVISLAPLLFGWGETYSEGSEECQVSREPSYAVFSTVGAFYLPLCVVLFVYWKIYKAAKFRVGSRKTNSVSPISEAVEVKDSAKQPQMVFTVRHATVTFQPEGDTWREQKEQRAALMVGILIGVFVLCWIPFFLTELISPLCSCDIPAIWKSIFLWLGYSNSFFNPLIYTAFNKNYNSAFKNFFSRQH
OPRM1-OPRD1 ag = agonists of human mu-delta opioid receptor heterodimerization. P35372+P41143. cells, OPRM1-OPRD1 heterodimerization, luminescence. activation, % at 9.3 µM. actives 0.3% (n = 340,000). AID 504326; in the data active means activation above about 18%;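 further: 0% = vehicle-treated cells and 100% = reference agonist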
HTR5A ag ctr = activates human HTR5A in OPRM1-OPRD1 agonist counter-screen; P47898; HTR5A agonist assay, luminescence, cell-based; activation, % at 9.3 µM; actives 0.61% (n = 340,000); in the data active means activation mostly above about 9.5%, no sharp cut-off; inactive means mostly below about 7.6%;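 further: 0% = cells with vehicle only and 100% = reference agonist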
beta cell repl = induces beta-cell replication in MIN6 cells. MIN6 cells proliferation, ATPlite luminescence, 48 h; cells starved in 0.2% serum; 100% = growth in 10% serum. proliferation, % at 10 µM. actives 0.29% (n = 330,000). AID 2380;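 active means compounds whose signal lies at least 3.5 SD above the mean of all wells on their plate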;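 further: 0% = DMSO-treated cells in low-serum medium and 100% = 10% serum control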
An asterisk follows results filed as active; nt = not tested or not shown.

SMILES	MOR-DOR inv ag	V-ATPase pHluor	HTR5A inv ag	OPRM1-OPRD1 ag	HTR5A ag ctr	beta cell repl
COc1ccccc1-c1ccc(SCc2ccc(F)cc2)nn1	-2	-3	-26	0	9.5*	-2
CC(=O)Nc1ccc(C2=NNC(=Nc3cccc(S(=O)(=O)N(C)C)c3)SC2)cc1	-39	7.9*	-21	5	8	-6
CCN(CC)CCNC(=O)c1ccc(NC(=O)c2cc(S(=O)(=O)N3CCCCC3)ccc2C)cc1	8	-3	-31	-1	12*	-6
COC(=O)C1=C(C)N(Cc2ccccc2)C(=NCc2ccc(OC)cc2)N[C@H]1c1cccc(F)c1	-26	3	-15	4	6	-8
CCS(=O)(=O)NCC(c1cccnc1)N1CCN(c2ccccc2)CC1 (stereo not drawn)	-5	21*	-19	1	3	-5
Cc1nc(C)c(C(=O)N2CCCC(C(=O)c3ccc(Cl)cc3C)C2)s1 (stereo not drawn)	1	1	0	0	5	-2
O=C(c1cc(S(=O)(=O)N2CCCCC2)ccc1Cl)N1CCOCC1	-1	-4	-10	0	-2	-1
CC(=O)Oc1ccc(C(c2ccc(OC(C)=O)cc2)c2ccccn2)cc1	-313	-1	-120	58*	34*	3
CCOc1ccc2nc(NC3=NC(c4ccc(OC)cc4)CC(=O)N3)nc(C)c2c1 (stereo not drawn)	-77	-2	-25	13	6	-4
COc1ccc2cc3cc(C(=O)NCc4ccc5c(c4)OCO5)oc3nc2c1	-4	0	4	1	6	-2
COC(=O)C1=C(C)N(Cc2ccccc2)C(=NCC(C)C)N[C@H]1c1cccc(C(F)(F)F)c1	-54	-1	-9	9	5	-6
Cc1ccc(/C=C/C(=O)OCC(=O)N(C)c2c(N)n(Cc3ccccc3)c(=O)[nH]c2=O)o1	nt	-1	nt	nt	nt	nt
CC(NC(=O)COC(=O)c1c[nH]c2ccccc12)c1ccccc1 (stereo not drawn)	-2	-7	-6	0	1	-1
COc1ccc(C(F)(F)F)cc1N/C=C/c1nnnn1-c1ccc2ccccc2c1	-4	1	-41	1	12*	-3
CCOC(=O)c1nn(-c2ccc(F)cc2)c2nc(Nc3ccccc3)cc(=O)n12	-7	2	-35	1	3	-2
Clc1ccccc1CSc1cc2c(nn1)-c1ccccc1CC2	-11	0	-1	2	-4	-2
COc1cccc(C=NNC(=O)c2ccncc2)c1O	3	1	-30	0	8.5*	nt
O=C(/C=C/c1ccccc1)NC(NC(=S)Nc1ccc(Cl)cc1)C(Cl)(Cl)Cl (stereo not drawn)	-28	-3	-3	5	4	-6
Cc1ccc2c(c1)C(CCN)C(=O)N2Cc1ccccc1 (stereo not drawn)	65*	-2	57*	-11	-21	-2
COc1cccc(CN(C(=O)c2ccco2)C2CCS(=O)(=O)C2)c1 (stereo not drawn)	8	-5	-36	-2	13*	-2
c1ccc2c(c1)Oc1ccccc1S2	17	4	-52	-3	13*	1
C=CCNC(=S)N/N=C(\C)c1ccccn1	35*	6	13	-7	-5	-6
COC(=O)c1cc(CSc2nnc(NC3CCCCC3)s2)oc1C	-32	8	-34	6	11*	-3
CCCOc1ccc(-c2c(C(=O)N/N=C/c3ccc(C)o3)nnn2-c2nonc2N)cc1	-101	0	-37	19*	9.8*	-1
CC(=O)Nc1ccc(NC(=O)CCCN2C(=O)c3ccccc3C2=O)cc1	-9	-3	-28	2	9.8*	-2
SMILES	MOR-DOR inv ag	V-ATPase pHluor	HTR5A inv ag	OPRM1-OPRD1 ag	HTR5A ag ctr	beta cell repl
CCOc1cc(/C=C2\CN(C)C/C(=C\c3ccc(O)c(OCC)c3)C2=O)ccc1O	22	5	16	-5	-5	-5
O=C(N/N=C/C1C(c2ccccc2)C1(Cl)Cl)c1cccc(Br)c1 (stereo not drawn)	5	-4	-7	-1	11*	0
CCN(CCCNC(=O)C1CCN(S(=O)(=O)c2cnc[nH]2)CC1)c1cccc(C)c1	-1	3	-8	0	11*	-2
O=C(COC(=O)Cn1cnc2ccccc21)Nc1cccc([N+](=O)[O-])c1	21	-2	-50	-4	-2	-3
O=C(O)CCn1c(=S)n(CCC(=O)O)c2ccccc21	3	0	4	-1	4	3
C[C@H](NC(=O)c1ncn2c1C(=O)N[C@@H](C)C2)c1ccccc1	nt	0	nt	nt	nt	nt
COc1ccc(N(C(=O)CCl)C(C(=O)NCCc2ccccc2)c2cccs2)cc1 (stereo not drawn)	-360	0	-66	68*	55*	nt
COc1ccc(CC(=O)N/N=C/c2sccc2C)cc1	14	1	-7	-3	2	-1
O=C(NC(c1ccccc1)c1c(O)ccc2ccccc12)c1ccccc1Cl (stereo not drawn)	-55	-5	1	10	11*	-6
O=C(c1ccc(-c2cccc(C(F)(F)F)c2)o1)N1CCCC(C(F)(F)F)C1 (stereo not drawn)	-33	-7	-29	6	11*	0
CCOC(=O)c1cnc2c(C)cccc2c1NCCc1ccc(OC)c(OC)c1	-2	-1	-3	0	2	3
Cc1ccc(CNC(=S)Nc2ccc(NS(=O)(=O)c3ccc(C)cc3)cc2)cc1	-21	5	11	4	11*	-7
Cn1c(CNC(=O)c2ccc(Cl)cc2)nnc1SCC(=O)NC1CCCC1	-4	-1	-5	1	2	0
COc1ccc(CC(=O)Nc2cccc(-c3nnc(-c4ccc(C)cc4)o3)c2)cc1OC	-113	2	-38	20*	17*	-1
Cc1nc(=O)c(-c2ccccc2)c(C)n1-c1cccc(/C=C/C(=O)O)c1	17	8	2	-3	-1	-1
CCC(C)NC(=O)Cc1ccc(-c2ccccc2)cc1 (stereo not drawn)	-3	88*	-19	0	9	-2
CSc1nc2ccc(NC(=O)c3nn(C(C)C)c(=O)c4ccccc34)cc2s1	-7	3	23	1	6	8.2*
O=C(CCC(=O)N1CCN(c2ccccc2F)CC1)c1ccc(F)cc1	1	1	5	0	-2	-1
Cc1ccccc1OCc1nc(-c2ccc(NC(=O)c3ccco3)cc2)no1	-7	2	-16	2	10	-3
CCOCC(=O)Nc1cc(C)on1	14	-3	2	-3	3	-3
COc1ccc(-c2c(C(C)=O)c(C)nc3sc4c(c23)NC(c2ccccc2)NC4=O)cc1 (stereo not drawn)	15	-62	5	-3	-1	-1
